Common to all, as to test: DAPPL (digital affinity profiling via proximity ligation, sequencing); 10 mM Tris-HCl pH 7.5, 50 mM NaCl, 1 mM DTT, 4% glycerol, room temperature, 30 min; GST-TFs on glutathione beads, 16-mer random dsDNA library, 0.1% formaldehyde crosslink after washing; high values mean tight binding
The target of one assay is T1, FLI1 (Homo sapiens, UniProt Q01543 1-452).
T1 sequence: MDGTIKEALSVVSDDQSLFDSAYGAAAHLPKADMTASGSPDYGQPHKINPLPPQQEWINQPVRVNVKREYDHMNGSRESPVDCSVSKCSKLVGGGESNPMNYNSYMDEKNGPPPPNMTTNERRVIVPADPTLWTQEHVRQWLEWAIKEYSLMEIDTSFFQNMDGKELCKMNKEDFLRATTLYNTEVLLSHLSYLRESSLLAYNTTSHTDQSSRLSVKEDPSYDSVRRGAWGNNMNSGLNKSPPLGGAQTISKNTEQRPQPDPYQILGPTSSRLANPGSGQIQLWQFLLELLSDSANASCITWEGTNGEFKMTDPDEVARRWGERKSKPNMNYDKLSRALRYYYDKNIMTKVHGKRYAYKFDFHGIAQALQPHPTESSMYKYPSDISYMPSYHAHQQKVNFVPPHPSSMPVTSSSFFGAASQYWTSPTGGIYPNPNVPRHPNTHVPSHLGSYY
Conditions: protein: recombinant; tags: N-terminal GST; dsDNA, one strand shown. The essentials:
(§1)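 The binding signal reported is, for every hexamer, its read frequency for a factor over its read frequency for the tag-only sample. Reads came from pools of yeast-expressed, GST-fused human transcription factors on glutathione beads, barcoded with DNA and mixed with that sample, which were incubated with 200 nmole of a random double-stranded 16-mer DNA library in Tris/NaCl/DTT/glycerol buffer at room temperature for 30 min. After washing, the pools were crosslinked with 0.1% formaldehyde, proximity-ligated with BsaI/T4 ligase for 1 h at 37 °C, PCR-amplified and sequenced on an Illumina NextSeq500.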

A further assay deals with T2, ELK1 (Homo sapiens, UniProt P19419 1-428).
T2 sequence: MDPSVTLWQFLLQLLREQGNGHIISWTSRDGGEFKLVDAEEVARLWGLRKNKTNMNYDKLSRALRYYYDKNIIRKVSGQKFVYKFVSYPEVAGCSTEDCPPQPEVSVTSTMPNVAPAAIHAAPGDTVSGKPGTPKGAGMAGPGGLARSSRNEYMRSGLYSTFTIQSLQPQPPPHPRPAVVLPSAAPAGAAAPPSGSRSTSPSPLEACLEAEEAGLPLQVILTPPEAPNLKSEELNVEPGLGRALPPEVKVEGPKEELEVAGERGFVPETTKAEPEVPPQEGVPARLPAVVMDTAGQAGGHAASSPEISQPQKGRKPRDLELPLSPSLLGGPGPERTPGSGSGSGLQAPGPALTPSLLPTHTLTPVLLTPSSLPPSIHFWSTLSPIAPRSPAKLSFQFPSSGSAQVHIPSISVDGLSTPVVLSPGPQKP
The following applies: protein: recombinant; tags: N-terminal GST; dsDNA, one strand shown. A digest of the protocol: as §1

The target in a further assay is T3, GABPA (Homo sapiens, UniProt Q06546 1-454).
T3 sequence: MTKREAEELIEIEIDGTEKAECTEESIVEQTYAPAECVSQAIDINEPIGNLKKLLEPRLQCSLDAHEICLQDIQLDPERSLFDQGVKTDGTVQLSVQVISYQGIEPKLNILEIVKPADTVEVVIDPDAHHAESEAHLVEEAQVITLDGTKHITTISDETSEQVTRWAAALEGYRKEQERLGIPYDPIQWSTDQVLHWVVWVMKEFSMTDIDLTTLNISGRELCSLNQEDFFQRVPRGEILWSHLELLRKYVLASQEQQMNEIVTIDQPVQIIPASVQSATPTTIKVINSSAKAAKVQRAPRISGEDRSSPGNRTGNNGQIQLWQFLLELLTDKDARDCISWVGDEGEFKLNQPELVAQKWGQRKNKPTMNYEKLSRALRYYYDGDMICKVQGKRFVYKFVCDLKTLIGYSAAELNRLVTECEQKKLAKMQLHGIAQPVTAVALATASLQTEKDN
The following applies: protein: recombinant; tags: N-terminal GST; dsDNA, one strand shown. The essentials:
as §1

A further assay addresses T4, ERG (Homo sapiens, UniProt P11308 1-479).
T4 sequence: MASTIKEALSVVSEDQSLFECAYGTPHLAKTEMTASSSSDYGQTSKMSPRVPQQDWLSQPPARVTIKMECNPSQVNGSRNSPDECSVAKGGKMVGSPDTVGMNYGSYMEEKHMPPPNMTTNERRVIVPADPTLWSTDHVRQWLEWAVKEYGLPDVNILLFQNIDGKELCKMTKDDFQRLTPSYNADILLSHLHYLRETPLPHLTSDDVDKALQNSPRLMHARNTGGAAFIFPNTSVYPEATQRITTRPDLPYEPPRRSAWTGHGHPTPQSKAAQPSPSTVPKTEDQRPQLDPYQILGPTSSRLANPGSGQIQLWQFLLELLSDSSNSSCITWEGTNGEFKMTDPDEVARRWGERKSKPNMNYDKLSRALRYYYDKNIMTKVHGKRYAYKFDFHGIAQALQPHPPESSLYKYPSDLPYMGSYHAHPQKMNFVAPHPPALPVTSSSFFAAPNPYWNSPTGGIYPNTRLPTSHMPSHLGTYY
The following applies: protein: recombinant; tags: N-terminal GST; dsDNA, one strand shown. A digest of the protocol:
as §1

The target of the next assay is ELF1 (Homo sapiens, UniProt P32519 1-619). Conditions: protein: recombinant; tags: N-terminal GST; dsDNA, one strand shown. A digest of the protocol:
as §1

The target in another assay is T5, EHF (Homo sapiens, UniProt Q9NZC4 1-300).
T5 sequence: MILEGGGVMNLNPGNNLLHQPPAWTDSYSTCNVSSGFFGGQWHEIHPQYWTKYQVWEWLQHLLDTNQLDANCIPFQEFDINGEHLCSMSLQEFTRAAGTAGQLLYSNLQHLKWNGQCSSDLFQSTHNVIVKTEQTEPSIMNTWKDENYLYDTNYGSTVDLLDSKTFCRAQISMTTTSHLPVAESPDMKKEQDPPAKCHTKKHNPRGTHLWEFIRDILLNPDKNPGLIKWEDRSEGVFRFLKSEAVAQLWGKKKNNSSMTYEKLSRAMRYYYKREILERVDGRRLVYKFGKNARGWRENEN
The following applies: protein: recombinant; tags: N-terminal GST; dsDNA, one strand shown. The essentials: as §1

In a further assay the target is SPI1 (Homo sapiens, UniProt P17947 1-270). Conditions: protein: recombinant; tags: N-terminal GST; dsDNA, one strand shown. The essentials: as §1
A further assay has as its target SPIB (Homo sapiens, UniProt Q01892 1-262). Conditions: protein: recombinant; tags: N-terminal GST; dsDNA, one strand shown. A digest of the protocol: as §1
Another assay addresses T6, ELK3 (Homo sapiens, UniProt P41970 1-407).
T6 sequence: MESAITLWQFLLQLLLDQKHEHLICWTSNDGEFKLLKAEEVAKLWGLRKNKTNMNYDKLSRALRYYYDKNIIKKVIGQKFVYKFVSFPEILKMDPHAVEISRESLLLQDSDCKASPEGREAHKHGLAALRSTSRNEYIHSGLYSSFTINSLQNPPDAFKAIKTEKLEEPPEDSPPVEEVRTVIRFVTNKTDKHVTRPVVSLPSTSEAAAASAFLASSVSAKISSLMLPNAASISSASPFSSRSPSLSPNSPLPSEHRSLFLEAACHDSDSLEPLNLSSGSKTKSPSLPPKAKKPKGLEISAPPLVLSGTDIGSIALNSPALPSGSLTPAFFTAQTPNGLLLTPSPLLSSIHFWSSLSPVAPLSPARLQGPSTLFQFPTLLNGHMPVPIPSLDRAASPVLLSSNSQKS
The following applies: protein: recombinant; tags: N-terminal GST; dsDNA, one strand shown. The essentials: as §1

The target in a further assay is T7, FEV (Homo sapiens, UniProt Q99581 1-238).
T7 sequence: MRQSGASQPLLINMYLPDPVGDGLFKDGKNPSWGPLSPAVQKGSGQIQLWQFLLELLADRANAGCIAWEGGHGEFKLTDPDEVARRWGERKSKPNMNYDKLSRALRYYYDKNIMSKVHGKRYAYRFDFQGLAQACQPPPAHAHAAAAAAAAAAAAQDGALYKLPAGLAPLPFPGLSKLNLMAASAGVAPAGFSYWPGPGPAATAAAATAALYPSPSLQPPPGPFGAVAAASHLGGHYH
The following applies: protein: recombinant; tags: N-terminal GST; dsDNA, one strand shown. A digest of the protocol:
as §1

Another assay deals with ETV5 (Homo sapiens, UniProt P41161 1-510). Conditions: protein: recombinant; tags: N-terminal GST; dsDNA, one strand shown. A digest of the protocol: as §1
Another assay deals with HSF1 (Homo sapiens, UniProt Q00613 1-529). The following applies: protein: recombinant; tags: N-terminal GST; chain copies: 3; dsDNA, one strand shown. The essentials:
as §1

A further assay addresses T8, SPIC (Homo sapiens, UniProt Q8N5J4 1-248).
T8 sequence: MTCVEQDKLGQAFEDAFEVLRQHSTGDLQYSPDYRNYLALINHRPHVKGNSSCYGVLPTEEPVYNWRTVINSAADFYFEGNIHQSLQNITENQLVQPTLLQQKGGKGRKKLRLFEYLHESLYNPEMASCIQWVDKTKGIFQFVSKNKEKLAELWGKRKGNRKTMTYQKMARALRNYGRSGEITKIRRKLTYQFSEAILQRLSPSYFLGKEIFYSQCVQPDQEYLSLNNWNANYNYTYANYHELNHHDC
The following applies: protein: recombinant; tags: N-terminal GST; dsDNA, one strand shown. The essentials: as §1

In another assay the target is ELF4 (Homo sapiens, UniProt Q99607 1-663). The following applies: protein: recombinant; tags: N-terminal GST; dsDNA, one strand shown. A digest of the protocol: as §1
For the next assay, the target named is T9, ELK4 (Homo sapiens, UniProt P28324-2 1-405).
T9 sequence: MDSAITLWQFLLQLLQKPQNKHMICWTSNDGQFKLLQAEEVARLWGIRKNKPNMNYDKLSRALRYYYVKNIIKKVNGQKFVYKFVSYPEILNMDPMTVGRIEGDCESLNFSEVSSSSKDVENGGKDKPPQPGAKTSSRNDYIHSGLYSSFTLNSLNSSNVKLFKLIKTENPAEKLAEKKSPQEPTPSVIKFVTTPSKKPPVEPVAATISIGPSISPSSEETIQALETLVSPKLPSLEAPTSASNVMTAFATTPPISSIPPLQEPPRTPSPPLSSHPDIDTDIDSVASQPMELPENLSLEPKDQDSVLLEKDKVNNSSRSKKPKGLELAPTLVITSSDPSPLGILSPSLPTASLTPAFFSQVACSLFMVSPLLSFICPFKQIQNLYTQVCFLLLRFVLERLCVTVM
Conditions: protein: recombinant; tags: N-terminal GST; dsDNA, one strand shown. A digest of the protocol:
as §1

The target of a further assay is T10, ETV2 (Homo sapiens, UniProt O00321 1-342).
T10 sequence: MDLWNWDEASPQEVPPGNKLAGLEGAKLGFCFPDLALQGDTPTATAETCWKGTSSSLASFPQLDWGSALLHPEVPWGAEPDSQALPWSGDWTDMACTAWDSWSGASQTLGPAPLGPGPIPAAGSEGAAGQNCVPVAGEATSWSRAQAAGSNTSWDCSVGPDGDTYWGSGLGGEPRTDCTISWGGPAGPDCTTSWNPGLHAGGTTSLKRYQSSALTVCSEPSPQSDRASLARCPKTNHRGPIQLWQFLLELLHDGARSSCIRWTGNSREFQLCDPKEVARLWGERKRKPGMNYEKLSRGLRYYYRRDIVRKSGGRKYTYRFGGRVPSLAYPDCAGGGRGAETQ
The following applies: protein: recombinant; tags: N-terminal GST; dsDNA, one strand shown. A digest of the protocol: as §1

Another assay deals with T11, ELF3 (Homo sapiens, UniProt P78545 1-371).
T11 sequence: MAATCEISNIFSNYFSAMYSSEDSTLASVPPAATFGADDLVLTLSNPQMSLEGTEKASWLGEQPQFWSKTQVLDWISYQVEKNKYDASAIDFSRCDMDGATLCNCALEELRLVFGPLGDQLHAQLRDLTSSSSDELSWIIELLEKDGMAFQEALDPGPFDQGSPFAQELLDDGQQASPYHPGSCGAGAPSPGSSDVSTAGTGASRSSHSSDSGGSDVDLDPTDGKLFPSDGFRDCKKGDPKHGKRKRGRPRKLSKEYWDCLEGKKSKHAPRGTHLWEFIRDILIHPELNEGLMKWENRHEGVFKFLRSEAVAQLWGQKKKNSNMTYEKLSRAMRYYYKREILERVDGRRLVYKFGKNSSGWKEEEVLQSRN
The following applies: protein: recombinant; tags: N-terminal GST; dsDNA, one strand shown. A digest of the protocol:
as §1

A further assay deals with CRX (Homo sapiens, UniProt O43186 1-299). Conditions: protein: recombinant; tags: N-terminal GST; dsDNA, one strand shown. The essentials: as §1
The target of the next assay is ETV1 (Homo sapiens, UniProt P50549 1-477). Conditions: protein: recombinant; tags: N-terminal GST; dsDNA, one strand shown. The essentials:
as §1

Chain of HSF1 (Q00613 whole entry): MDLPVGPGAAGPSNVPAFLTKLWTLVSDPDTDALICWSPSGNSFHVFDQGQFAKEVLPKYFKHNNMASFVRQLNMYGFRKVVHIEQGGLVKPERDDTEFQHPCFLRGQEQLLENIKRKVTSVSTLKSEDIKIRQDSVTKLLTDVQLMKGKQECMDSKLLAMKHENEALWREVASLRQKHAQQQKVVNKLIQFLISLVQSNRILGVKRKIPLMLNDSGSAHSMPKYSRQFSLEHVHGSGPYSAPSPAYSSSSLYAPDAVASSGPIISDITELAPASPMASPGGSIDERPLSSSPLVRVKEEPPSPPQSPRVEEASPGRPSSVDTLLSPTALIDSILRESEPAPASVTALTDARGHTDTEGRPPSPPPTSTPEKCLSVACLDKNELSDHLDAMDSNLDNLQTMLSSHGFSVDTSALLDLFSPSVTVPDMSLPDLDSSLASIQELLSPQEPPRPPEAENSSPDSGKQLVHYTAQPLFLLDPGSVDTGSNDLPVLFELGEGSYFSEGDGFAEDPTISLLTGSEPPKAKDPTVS
Chain of ETV5 (P41161 whole entry): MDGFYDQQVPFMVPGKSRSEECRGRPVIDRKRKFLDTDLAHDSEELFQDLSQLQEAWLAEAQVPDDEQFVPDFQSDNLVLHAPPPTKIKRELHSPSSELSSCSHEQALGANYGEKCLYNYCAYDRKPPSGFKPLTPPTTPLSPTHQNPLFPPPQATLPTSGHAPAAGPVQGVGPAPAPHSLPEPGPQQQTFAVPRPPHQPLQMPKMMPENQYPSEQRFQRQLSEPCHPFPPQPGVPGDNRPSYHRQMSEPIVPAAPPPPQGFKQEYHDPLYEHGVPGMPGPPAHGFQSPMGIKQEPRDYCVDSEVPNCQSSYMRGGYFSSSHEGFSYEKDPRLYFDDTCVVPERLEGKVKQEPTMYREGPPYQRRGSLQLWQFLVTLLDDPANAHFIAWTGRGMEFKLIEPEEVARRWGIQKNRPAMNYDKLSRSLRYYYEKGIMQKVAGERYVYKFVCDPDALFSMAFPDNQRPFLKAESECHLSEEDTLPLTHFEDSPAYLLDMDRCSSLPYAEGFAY
Chain of ELF4 (Q99607 whole entry): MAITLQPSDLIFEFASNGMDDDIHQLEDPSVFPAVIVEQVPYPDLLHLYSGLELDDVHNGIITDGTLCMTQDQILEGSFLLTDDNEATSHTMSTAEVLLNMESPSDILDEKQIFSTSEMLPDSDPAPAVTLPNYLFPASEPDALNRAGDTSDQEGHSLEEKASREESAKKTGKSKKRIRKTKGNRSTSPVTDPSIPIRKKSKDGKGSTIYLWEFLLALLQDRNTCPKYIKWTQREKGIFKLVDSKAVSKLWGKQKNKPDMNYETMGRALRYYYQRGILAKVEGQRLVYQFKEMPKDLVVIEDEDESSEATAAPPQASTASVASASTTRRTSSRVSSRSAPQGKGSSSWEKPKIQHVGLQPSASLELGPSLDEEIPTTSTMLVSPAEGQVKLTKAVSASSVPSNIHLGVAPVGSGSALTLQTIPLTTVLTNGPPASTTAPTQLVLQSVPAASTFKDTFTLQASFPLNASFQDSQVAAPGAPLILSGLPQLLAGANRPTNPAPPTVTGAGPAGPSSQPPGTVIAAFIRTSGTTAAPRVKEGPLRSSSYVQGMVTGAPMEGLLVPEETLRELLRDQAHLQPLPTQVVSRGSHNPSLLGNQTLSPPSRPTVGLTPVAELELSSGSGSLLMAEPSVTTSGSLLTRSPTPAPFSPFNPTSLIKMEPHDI
Chain of ETV1 (P50549 whole entry): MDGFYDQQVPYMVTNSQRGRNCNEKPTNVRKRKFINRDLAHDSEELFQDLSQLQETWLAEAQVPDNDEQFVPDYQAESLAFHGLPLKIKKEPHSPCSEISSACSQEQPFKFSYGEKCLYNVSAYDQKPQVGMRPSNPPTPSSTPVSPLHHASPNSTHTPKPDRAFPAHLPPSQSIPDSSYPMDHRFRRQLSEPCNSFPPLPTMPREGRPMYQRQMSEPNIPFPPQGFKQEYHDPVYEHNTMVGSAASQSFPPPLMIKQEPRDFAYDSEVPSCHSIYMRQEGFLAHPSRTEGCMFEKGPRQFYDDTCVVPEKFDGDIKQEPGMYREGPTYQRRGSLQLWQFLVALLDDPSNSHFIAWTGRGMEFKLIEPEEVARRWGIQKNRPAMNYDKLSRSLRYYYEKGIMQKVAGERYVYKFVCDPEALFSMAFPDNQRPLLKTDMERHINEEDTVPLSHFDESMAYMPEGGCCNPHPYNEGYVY
Chain of CRX (O43186 whole entry): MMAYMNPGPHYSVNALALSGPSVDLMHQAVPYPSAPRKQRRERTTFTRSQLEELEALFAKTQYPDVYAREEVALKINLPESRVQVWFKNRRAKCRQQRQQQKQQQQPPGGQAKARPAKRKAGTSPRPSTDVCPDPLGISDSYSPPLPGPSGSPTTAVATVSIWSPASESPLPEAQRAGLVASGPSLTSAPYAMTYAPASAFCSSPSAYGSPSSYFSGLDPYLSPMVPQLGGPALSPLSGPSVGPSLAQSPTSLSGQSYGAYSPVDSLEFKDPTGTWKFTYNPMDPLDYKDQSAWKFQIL
Chain of ELF1 (P32519 whole entry): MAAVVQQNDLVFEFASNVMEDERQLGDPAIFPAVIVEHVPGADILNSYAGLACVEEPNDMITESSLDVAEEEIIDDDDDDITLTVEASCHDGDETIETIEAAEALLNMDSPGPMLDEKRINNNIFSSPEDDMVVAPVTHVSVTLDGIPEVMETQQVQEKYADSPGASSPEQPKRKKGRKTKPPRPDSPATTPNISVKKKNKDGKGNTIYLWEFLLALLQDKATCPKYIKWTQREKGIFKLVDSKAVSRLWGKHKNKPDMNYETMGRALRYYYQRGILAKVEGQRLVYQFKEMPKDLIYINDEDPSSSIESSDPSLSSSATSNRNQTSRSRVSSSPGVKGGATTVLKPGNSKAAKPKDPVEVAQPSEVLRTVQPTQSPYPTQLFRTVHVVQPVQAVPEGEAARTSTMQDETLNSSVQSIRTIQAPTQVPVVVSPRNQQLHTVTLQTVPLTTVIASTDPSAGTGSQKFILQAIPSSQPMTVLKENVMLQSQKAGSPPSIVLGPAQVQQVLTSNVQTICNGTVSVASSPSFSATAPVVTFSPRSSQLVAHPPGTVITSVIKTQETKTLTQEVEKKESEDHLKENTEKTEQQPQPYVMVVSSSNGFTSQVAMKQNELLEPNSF
Chain of SPIB (Q01892 whole entry): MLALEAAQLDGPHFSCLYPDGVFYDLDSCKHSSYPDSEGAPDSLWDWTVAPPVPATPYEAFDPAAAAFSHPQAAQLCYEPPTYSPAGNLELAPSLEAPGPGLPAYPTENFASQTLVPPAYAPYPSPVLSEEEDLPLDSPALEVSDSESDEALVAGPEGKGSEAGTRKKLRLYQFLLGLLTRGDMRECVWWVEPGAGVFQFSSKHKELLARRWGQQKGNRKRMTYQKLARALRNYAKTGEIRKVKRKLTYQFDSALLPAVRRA

With GAAGCT, the binding signal with FLI1 is 1.62 fold enrichment (6-mer frequency, TF over GST control); in the assay with ELK1 it was 1.7 fold enrichment (6-mer frequency, TF over GST control); in the assay with GABPA, 1.52 fold enrichment (6-mer frequency, TF over GST control); with ERG, 1.64 fold enrichment (6-mer frequency, TF over GST control); in the assay with ELF1 it was 1.44 fold enrichment (6-mer frequency, TF over GST control); with EHF, 1.69 fold enrichment (6-mer frequency, TF over GST control). Moreover, the binding signal in the assay with SPI1 is 1.63 fold enrichment (6-mer frequency, TF over GST control); with SPIB, 1.64 fold enrichment (6-mer frequency, TF over GST control); with ELK3 it was 1.66 fold enrichment (6-mer frequency, TF over GST control); with FEV, 1.48 fold enrichment (6-mer frequency, TF over GST control); with ETV5, 1.62 fold enrichment (6-mer frequency, TF over GST control); with HSF1, 1.74 fold enrichment (6-mer frequency, TF over GST control). Also, the binding signal is 1.44 fold enrichment (6-mer frequency, TF over GST control) with SPIC; 1.49 fold enrichment (6-mer frequency, TF over GST control) with ELF4; 1.69 fold enrichment (6-mer frequency, TF over GST control) with ELK4; 1.56 fold enrichment (6-mer frequency, TF over GST control) with ETV2; 1.47 fold enrichment (6-mer frequency, TF over GST control) with ELF3; 1.47 fold enrichment (6-mer frequency, TF over GST control) with CRX. Further, the binding signal in the assay with ETV1 is 1.57 fold enrichment (6-mer frequency, TF over GST control).

The values above are taken from publication PMC7862700, “An all-to-all approach to the identification of sequence-specific readers for epigenetic DNA modifications on cytosine”.
